According to PubChem BioAssay AID1233 (SRMLSC, 2008):
Entries with a potency or affinity are not part of this list. Activity calls are given as the source filed them.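 How the source made its calls: active means a dose-response curve fit returns a half-maximal inhibitory concentration, extrapolated values included; inactive means the fit returns no such concentration.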

molecular target: HMG-CoA reductase [Enterococcus faecalis] (UniProt Q9FD70); experiment: inhibitors of E. faecalis class II HMGR, confirmation, biochemical, Enterococcus faecalis (AID 1233); details: purified E. faecalis HMGR, NADPH absorbance 340 nm kinetics; series mostly up to 100 µM

outcome, inactive:
Cn1c(SCC(=O)c2ccc(F)cc2)nnc1-c1cccnc1, CCNC(=O)CSc1nc2cc([N+](=O)[O-])ccc2n1-c1cccc(C(F)(F)F)c1, O=C(COC(=O)C1CCC(=O)N1)Nc1ccc(Br)cc1 (stereo not drawn), CC1CCCC(NC(=O)CN(C)S(=O)(=O)c2cnc[nH]2)C1C (stereo not drawn), CN(C1CCCC1)C1CCN(C(=O)CNC(=O)/C=C/c2ccccc2)CC1, Cc1cc(C)cc(-n2c3nc4ccccc4nc3c3c(=O)n(Cc4ccco4)cnc32)c1, Cc1ncc([N+](=O)[O-])n1CC(C)O (stereo not drawn), CCN1CCN(CCC(=O)Nc2ccc3c(c2)OCO3)CC1, CCN(CC)S(=O)(=O)c1cccc(C(=O)Nc2cc(C)cc(C)c2)c1, CCCCCC/C(C)=C1/SC(=S)NC1=O, Cc1ccc(Cl)cc1NC(=O)COC(=O)C12CC3CC(CC(C3)C1)C2, Nc1c(C(=O)c2ccccc2)sc2c1c(=O)[nH]c(=O)n2-c1ccccc1, Cc1ccc(SC(=O)COc2ccc(C)c(C)c2)cc1, O=C(Cn1ncc2ccccc21)N1CCN(c2cccc(C(F)(F)F)c2)CC1, CCCn1c(C(O)c2ccc(OC)cc2)nc2ccccc21 (stereo not drawn), CC(C)NC(=S)N=Nc1c(O)[nH]c2ccc(C(C)C)cc12, COC(=O)c1ccccc1NC(=O)NCc1ccco1, C=CCOC(=O)c1sc(NC(=O)c2ccco2)nc1C, Brc1ccc(CSc2nnc3ccccn23)cc1, COc1ccc(CCNC(=O)c2ccccc2Cl)cc1OC, CCOC(=O)c1c(C)oc2c1c(C=NCCO)c(O)c1ccccc12, Cc1cccnc1NC(=O)Cn1nc([N+](=O)[O-])cc1C, CCN(CC)S(=O)(=O)c1cccc(C(=O)N[C@H](C(=O)Nc2nc3ccccc3s2)C(C)C)c1, Cc1[nH][nH]c(=O)c1C(c1c(C)[nH][nH]c1=O)c1cn(Cc2ccc(F)cc2)c2ccccc12, COC(=O)c1ccc(C(NC(=O)OCc2ccccc2)/C(C)=C/[C@@H](C)C(=O)NCc2ccc(-c3ccccc3)cc2)cc1 (stereo partly drawn), CN(C=O)CP(=O)(O)CN1CCCCC1, Cc1c(NS(=O)(=O)c2ccc3c(c2)Cc2ccccc2-3)c(=O)n(-c2ccccc2)n1C, Cc1nn(CCC(=O)NNC(=S)Nc2ccc([N+](=O)[O-])cc2)c(C)c1[N+](=O)[O-], COc1ccc(N=c2ssnc2Cl)cc1, CC1CCCN(C(=O)C2CCN(CC(C)c3ccccc3)CC2)C1 (stereo not drawn), CN(Cc1ccccc1)c1nc(N)nc(Cl)c1C=O, ON/C=N/C(=S)Nc1ncc(C(F)(F)F)cc1Cl, Fc1ccccc1Cn1cnc(NC(=S)NCCc2ccccc2)n1, COc1cc(-c2nnc(SC/C=C/c3ccccc3)n2N)cc(OC)c1OC, CCc1c(C)nc2c(C#N)c(C)[nH]n2c1=O, O=C(Nc1ccc2c(c1)OCO2)c1noc2c1CCCCC2, Fc1ccc(-c2csc3[n+]2CCS3)cc1, CCCCc1c(O)nc(SCC(=O)c2ccccc2)[nH]c1=O
